{"source": "the supplement of paper PMC10681739", "key": {"ETS1 [1]": {"biological_target": "T1, ETS1 (UniProt P14921)", "T1 sequence": "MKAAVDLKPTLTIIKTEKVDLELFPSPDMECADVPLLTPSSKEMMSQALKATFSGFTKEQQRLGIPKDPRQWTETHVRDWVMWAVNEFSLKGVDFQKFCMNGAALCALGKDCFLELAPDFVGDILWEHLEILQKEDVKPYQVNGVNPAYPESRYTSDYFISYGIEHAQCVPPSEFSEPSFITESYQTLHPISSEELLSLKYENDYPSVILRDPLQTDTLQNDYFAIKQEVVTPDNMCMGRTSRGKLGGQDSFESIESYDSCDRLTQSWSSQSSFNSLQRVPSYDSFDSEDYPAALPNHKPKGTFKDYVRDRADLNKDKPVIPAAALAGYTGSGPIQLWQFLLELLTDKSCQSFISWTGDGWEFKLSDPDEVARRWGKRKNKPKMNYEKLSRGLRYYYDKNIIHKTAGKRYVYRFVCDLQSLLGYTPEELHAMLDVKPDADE", "test": "ETS1 binding intensity (PBM fluorescence), ETS1 alone (arbitrary fluorescence units); higher = stronger binding", "conditions": "ETS1 concentration 1 nM; RUNX1 concentration 0 nM"}, "RUNX1 [2]": {"biological_target": "RUNX1 (UniProt Q01196)", "sequence (Q01196 whole entry)": "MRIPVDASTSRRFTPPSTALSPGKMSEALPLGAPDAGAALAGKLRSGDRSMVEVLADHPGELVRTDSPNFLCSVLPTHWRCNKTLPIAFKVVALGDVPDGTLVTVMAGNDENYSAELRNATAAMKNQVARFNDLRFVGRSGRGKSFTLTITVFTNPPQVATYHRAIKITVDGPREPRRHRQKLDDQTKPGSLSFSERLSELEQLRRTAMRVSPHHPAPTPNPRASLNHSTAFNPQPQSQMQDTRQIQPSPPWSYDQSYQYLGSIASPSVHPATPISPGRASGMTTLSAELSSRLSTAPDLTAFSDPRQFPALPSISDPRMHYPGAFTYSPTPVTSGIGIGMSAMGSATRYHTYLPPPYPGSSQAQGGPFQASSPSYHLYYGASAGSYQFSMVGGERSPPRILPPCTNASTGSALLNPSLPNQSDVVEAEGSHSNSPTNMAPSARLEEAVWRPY", "test": "RUNX1 binding intensity (PBM fluorescence), RUNX1 alone (arbitrary fluorescence units); higher = stronger binding", "conditions": "RUNX1 concentration 2 nM; ETS1 concentration 0 nM", "experimental": "(§1)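 Cooperative gcPBM on 36-bp genomic probes with neighbouring ETS1 and RUNX1 sites. Recombinant human RUNX1 (2 nM) was incubated alone or with ETS1 (25 nM) and detected with anti-RUNX1 antibody plus Alexa488 secondary. Values are medians over 4 replicate spots; the RUNX1+ETS1 data were normalised to the RUNX1-only data. The probes sit in constant array flanks that are not printed.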"}, "ETS1 [3]": {"biological_target": "T1, ETS1", "test": "ETS1 binding intensity (PBM fluorescence) in presence of RUNX1, normalised to ETS1-only experiment (arbitrary fluorescence units); higher = stronger binding", "conditions": "ETS1 concentration 1 nM; RUNX1 concentration 25 nM"}, "RUNX1 [4]": {"biological_target": "RUNX1 (UniProt Q01196)", "test": "RUNX1 binding intensity (PBM fluorescence) in presence of ETS1, normalised to RUNX1-only experiment (arbitrary fluorescence units); higher = stronger binding", "conditions": "RUNX1 concentration 2 nM; ETS1 concentration 25 nM", "experimental": "as §1"}}}
{"sequence": "GAGGGCCTGGGAGGAAGTGGGTTTTGCATACAGTCC", "values": [{"measurement": "ETS1 binding intensity", "setting": "ETS1 [1]", "value": 1870}, {"measurement": "RUNX1 binding intensity", "setting": "RUNX1 [2]", "value": 673}, {"measurement": "ETS1 binding intensity", "setting": "ETS1 [3]", "value": 2510}, {"measurement": "RUNX1 binding intensity", "setting": "RUNX1 [4]", "value": 1330}]}
{"sequence": "ATGTTTGGGGCCGGAAGTGGGTTGGAGGTGTGGCGG", "values": [{"measurement": "ETS1 binding intensity", "setting": "ETS1 [1]", "value": 24700}, {"measurement": "RUNX1 binding intensity", "setting": "RUNX1 [2]", "value": 706}, {"measurement": "ETS1 binding intensity", "setting": "ETS1 [3]", "value": 23800}, {"measurement": "RUNX1 binding intensity", "setting": "RUNX1 [4]", "value": 2830}]}
{"sequence": "GGGCCAGAGACGCCGGAAGTGACCGCGCGGTGCGCC", "values": [{"measurement": "ETS1 binding intensity", "setting": "ETS1 [1]", "value": 11700}, {"measurement": "RUNX1 binding intensity", "setting": "RUNX1 [2]", "value": 729}, {"measurement": "ETS1 binding intensity", "setting": "ETS1 [3]", "value": 18400}, {"measurement": "RUNX1 binding intensity", "setting": "RUNX1 [4]", "value": 1210}]}
{"sequence": "GACAAAGAGGAAGTCCCCAAAAACCACAATAACAGT", "values": [{"measurement": "ETS1 binding intensity", "setting": "ETS1 [1]", "value": 910}, {"measurement": "RUNX1 binding intensity", "setting": "RUNX1 [2]", "value": 1570}, {"measurement": "ETS1 binding intensity", "setting": "ETS1 [3]", "value": 4080}, {"measurement": "RUNX1 binding intensity", "setting": "RUNX1 [4]", "value": 3900}]}
{"sequence": "CCCCTTAGCACAGGATGTGGTCTTTGCATCTTCATT", "values": [{"measurement": "ETS1 binding intensity", "setting": "ETS1 [1]", "value": 4640}, {"measurement": "RUNX1 binding intensity", "setting": "RUNX1 [2]", "value": 1040}, {"measurement": "ETS1 binding intensity", "setting": "ETS1 [3]", "value": 7360}, {"measurement": "RUNX1 binding intensity", "setting": "RUNX1 [4]", "value": 2960}]}
{"sequence": "AAGAGGAAGTCCCAAATTGCTTTTTAACCACCAACA", "values": [{"measurement": "ETS1 binding intensity", "setting": "ETS1 [1]", "value": 522}, {"measurement": "RUNX1 binding intensity", "setting": "RUNX1 [2]", "value": 849}, {"measurement": "ETS1 binding intensity", "setting": "ETS1 [3]", "value": 874}, {"measurement": "RUNX1 binding intensity", "setting": "RUNX1 [4]", "value": 888}]}
{"sequence": "CTTGCTTAACGCTTCCTGAGGGGTGGTTTGGGTTTT", "values": [{"measurement": "ETS1 binding intensity", "setting": "ETS1 [1]", "value": 448}, {"measurement": "RUNX1 binding intensity", "setting": "RUNX1 [2]", "value": 837}, {"measurement": "ETS1 binding intensity", "setting": "ETS1 [3]", "value": 369}, {"measurement": "RUNX1 binding intensity", "setting": "RUNX1 [4]", "value": 953}]}
{"sequence": "AACAGAGACCCGGAAGTTGTGGGACGAAGCCAGGAC", "values": [{"measurement": "ETS1 binding intensity", "setting": "ETS1 [1]", "value": 4960}, {"measurement": "RUNX1 binding intensity", "setting": "RUNX1 [2]", "value": 810}, {"measurement": "ETS1 binding intensity", "setting": "ETS1 [3]", "value": 6420}, {"measurement": "RUNX1 binding intensity", "setting": "RUNX1 [4]", "value": 1260}]}
{"sequence": "GGCGGCACTAGGCTTCCGCCTCACCGCAGTGGGGTT", "values": [{"measurement": "ETS1 binding intensity", "setting": "ETS1 [1]", "value": 362}, {"measurement": "RUNX1 binding intensity", "setting": "RUNX1 [2]", "value": 855}, {"measurement": "ETS1 binding intensity", "setting": "ETS1 [3]", "value": 845}, {"measurement": "RUNX1 binding intensity", "setting": "RUNX1 [4]", "value": 1430}]}
{"sequence": "CCACCGTCCCCGGAAATAACCGCGCCTGCCTCTCAA", "values": [{"measurement": "ETS1 binding intensity", "setting": "ETS1 [1]", "value": 1940}, {"measurement": "RUNX1 binding intensity", "setting": "RUNX1 [2]", "value": 1330}, {"measurement": "ETS1 binding intensity", "setting": "ETS1 [3]", "value": 3290}, {"measurement": "RUNX1 binding intensity", "setting": "RUNX1 [4]", "value": 2090}]}
{"sequence": "GGGAGGCCCCATCCTGTGTGGCTGTGGCTTTTGCCT", "values": [{"measurement": "ETS1 binding intensity", "setting": "ETS1 [1]", "value": 414}, {"measurement": "RUNX1 binding intensity", "setting": "RUNX1 [2]", "value": 653}, {"measurement": "ETS1 binding intensity", "setting": "ETS1 [3]", "value": 451}, {"measurement": "RUNX1 binding intensity", "setting": "RUNX1 [4]", "value": 1020}]}
